Laboratory results from article PMC5540273 (PLoS ONE, 2017).

Assays:
Details in all cases: concentration: 1 μM, replicates: in singlicate; n = 1
AMPK-alpha1 = test system: T1, AMPK-alpha1
T1 construct: gene PRKAA1

AMPK-alpha2 = test system: T2, AMPK-alpha2
T2 construct: gene PRKAA2

ANKK1 = test system: ANKK1
ARK5 = test system: T3, ARK5
T3 construct: gene NUAK1

ASK1 = test system: T4, ASK1
T4 construct: gene MAP3K5

ASK2 = test system: T5, ASK2
T5 construct: gene MAP3K6

AURKA = test system: AURKA
AURKB = test system: AURKB
AURKC = test system: AURKC
AXL = test system: AXL
BIKE = test system: T6, BIKE
T6 construct: gene BMP2K

BLK = test system: BLK
BMPR1A = test system: BMPR1A
BMPR1B = test system: BMPR1B
BMPR2 = test system: BMPR2
BMX = test system: BMX
BRAF = test system: BRAF
BRK = test system: T7, BRK
T7 construct: gene PTK6

BRSK1 = test system: BRSK1
BRSK2 = test system: BRSK2
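Further: KINOMEscan kinase panel screen.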

| Structure (SMILES) | %Inh (AMPK-alpha1) [%] | %Inh (AMPK-alpha2) [%] | %Inh (ANKK1) [%] | %Inh (ARK5) [%] | %Inh (ASK1) [%] | %Inh (ASK2) [%] | %Inh (AURKA) [%] | %Inh (AURKB) [%] | %Inh (AURKC) [%] | %Inh (AXL) [%] | %Inh (BIKE) [%] | %Inh (BLK) [%] | %Inh (BMPR1A) [%] | %Inh (BMPR1B) [%] | %Inh (BMPR2) [%] | %Inh (BMX) [%] | %Inh (BRAF) [%] | %Inh (BRK) [%] | %Inh (BRSK1) [%] | %Inh (BRSK2) [%] |
| --- | --- | --- | --- | --- | --- | --- | --- | --- | --- | --- | --- | --- | --- | --- | --- | --- | --- | --- | --- | --- |
| COc1ccc(CSc2nnc(-c3ccc4c(c3)CCO4)o2)cc1 | 0 | 0 | 0 | 33 | 0 | 0 | 0 | 0 | 0 | 0 | 0 | 0 | 0 | 0 | 0 | 0 | 0 | 0 | 0 | 0 |
| Nc1ncnc2occ(-c3ccc4c(c3)CCN4C(=O)Cc3cc(F)ccc3F)c12 [GSK2645446] | 4 | 0 | 3 | 12 | 0 | 0 | 0 | 48 | 40 | 34 | 17 | 14 | 0 | 0 | 8 | 12 | 4 | 8 | 12 | 0 |
| COc1nccc(-c2c(-c3ccc(F)cc3)ncn2CCCN2CCOCC2)n1 [SB-282852] | 77 | 0 | 0 | 0 | 0 | 0 | 23 | 42 | 0 | 0 | 0 | 0 | 0 | 0 | 25 | 0 | 20 | 0 | 0 | 0 |
| COC(=O)C(NC(=O)NC1CCN(c2ccnc(Nc3ccc(F)cc3)n2)C1)c1ccccc1 (stereo not shown) [GSK1379712] | 0 | 12 | 10 | 8 | 20 | 2 | 5 | 0 | 32 | 0 | 8 | 0 | 0 | 0 | 17 | 3 | 9 | 2 | 12 | 0 |
| COc1cccc(CNC(=O)NC2CCN(c3ccnc(Nc4ccc(F)cc4)n3)C2)c1 (stereo not shown) [GSK1379723] | 0 | 12 | 0 | 24 | 0 | 9 | 11 | 37 | 49 | 6 | 19 | 0 | 0 | 0 | 3 | 7 | 10 | 17 | 0 | 0 |
| COC(=O)c1cccc(NC(=O)NC2CCN(c3ccnc(Nc4ccc(F)cc4)n3)C2)c1 (stereo not shown) [GSK1379725] | 0 | 0 | 0 | 0 | 0 | 1 | 0 | 39 | 34 | 6 | 20 | 26 | 0 | 0 | 0 | 0 | 0 | 8 | 0 | 0 |
| FC(F)(F)c1ccccc1-c1cc(-c2c[nH]nc2-c2ccccn2)ccn1 [GW679396] | 0 | 25 | 0 | 0 | 10 | 0 | 44 | 0 | 16 | 0 | 24 | 1 | 13 | 0 | 7 | 0 | 0 | 20 | 0 | 0 |
| CCc1ccc(-c2ccc3c(c2)-c2n[nH]cc2S(=O)(=O)N3C)cc1 | 0 | 1 | 0 | 13 | 6 | 0 | 0 | 0 | 11 | 51 | 12 | 9 | 0 | 0 | 0 | 0 | 0 | 0 | 0 | 4 |
| COc1ccc(CSc2nnc(-c3ccc4ncsc4c3)o2)cc1C(F)(F)F | 0 | 13 | 0 | 10 | 0 | 4 | 0 | 13 | 0 | 0 | 0 | 0 | 17 | 0 | 0 | 0 | 0 | 0 | 0 | 0 |
| Cc1ccc(NC(=O)Nc2ccc(Cl)c(C(F)(F)F)c2)cc1-c1ccc(C(=O)Nc2ccncc2)cc1 [GSK1398470] | 2 | 16 | 15 | 14 | 0 | 0 | 0 | 0 | 8 | 17 | 8 | 7 | 6 | 0 | 0 | 21 | 73 | 29 | 7 | 0 |
| CNC(=O)c1ccc(C)c(-n2c(C)cc(OCc3ccc(F)cc3F)c(Br)c2=O)c1 | 0 | 5 | 0 | 0 | 15 | 0 | 0 | 0 | 0 | 0 | 3 | 0 | 39 | 0 | 0 | 0 | 0 | 0 | 0 | 0 |
